# Source: PubChem BioAssay (NCI)
# About 83,000 compounds went through this panel and 20% of them were active in at least one assay; those are over-represented in the sample as a whole.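 Negative percent growth values reflect cell death: -40 means 40% of the cells present at the start died, and -100 means all died.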 Unmarked numbers belong to inactive results. Active and inactive are the calls of the source.
# Test system: HT29 colon
# Assay: NCI-60 one-dose screen, 48 h (100 = growth as untreated, 0 = no growth, -100 = all killed)
# Details: 10 µM unless noted
# Protocol: Growth inhibition of the HT29 human tumor cell line is measured as a screen for anti-cancer activity. Cells are grown in 96 well plates and exposed to the test compound for 48 hours. Compounds are tested at a single concentration, which is 10^-5 M for most compounds. The reported endpoint is percent growth (GI% or GIPRCNT), where numbers from 0 - 100% represent growth inhibition, and numbers from -100% - 0 represent cell death. For example, a value of 40 represents 60% growth inhibition. A value of 0 means no net growth occurred over the course of the experiment. A value of -40 indicates 40% of cells at the beginning of the experiment died by the end of the experiment. A value of -100 means all cells are dead at the end of the experiment.
# NCI-60 Human Tumor Cell Lines Screen was performed using the standard one-dose NCI protocol, which is described in more detail at https://dtp.cancer.gov/discovery_development/nci-60/default.htm.
# Compounds with GIPRCNT values below 10 were considered active. Activity score was based on GIPRCNT using the following formula: […]
# Score is 0 for GIPRCNT values of 100 or above, 50 for GIPRCNT values of 0, and 100 for GIPRCNT values of -100.
row,Compound,growth
1,CC(=O)O[C@H]1CC[C@@]2(C)C(=CC[C@H]3[C@@H]4C[C@@H](N5CC5)[C@H](C(C)=O)[C@@]4(C)CC[C@@H]32)C1,85.9%
2,OCCCCCNC1CCCCC1,90.7%
3,O=P(Oc1ccc(Cl)cc1)(N1CC1)N1CC1,72.5%
4,COC(=O)[C@H](Cc1ccccc1)NC(=O)c1csc([C@@H](C[C@H](C(C)C)N(C)C(=O)[C@@H](NC(=O)[C@H]2CCCCN2C)C2CC2)OC(C)=O)n1,5.33% (active)
5,CC(=O)c1ccc(C(=O)NCC2CCC3(CC2)OOC2(CCCCC2)OO3)cc1,83.4%
6,COC(=O)CC[C@H](Cc1ccccc1)NC(=O)c1csc([C@@H](C[C@H](C(C)C)N(C)C(=O)[C@@H](NC(=O)[C@H]2CCCCN2C)C(C)C)OC(C)=O)n1,5.29% (active)
7,O=C([O][Hg][c]1ccccc1)c1ccccc1,-14.8% (active)
8,C=CCn1cc(C=C2C(=O)N(C)C(=O)N(C)C2=O)c2ccccc21,104%
9,COc1cc(/C=N/C2=C(C#N)C(c3ccco3)c3c(c4cc(C)ccc4oc3=O)O2)cc(OC)c1OC (stereo not given),109%
10,COc1cc(C=Nc2cccc(Br)c2)ccc1N(CCCl)CCCl,63.4%
11,O=NNc1ccccn1,34.3%
12,CC(=O)Oc1ccccc1C(=O)NCCC[Se]C#N,91.1%
13,O=C(CCCCCNC1=CC(=O)c2ccccc2C1=O)NCCC[Te]c1ccccc1,-47.5% (active)
14,C[C@@H]1CCC2[C@@H](C)[C@H](OC(=O)CCC(=O)NCCNC(=O)Cc3cc(=O)oc4cc(N(C)C)ccc34)O[C@@H]3O[C@]4(C)CC[C@@H]1C23OO4 (stereo not given in full),26.4%
15,CC(=O)[O][Hg][O]C(C)=O,73.8%
16,C#C[C@]1(OC(=O)CCCCCC)CC[C@H]2[C@@H]3CCC4=CC(=O)CC[C@@H]4[C@H]3CC[C@@]21C,9.11% (active)
17,Clc1ccc(CO/N=C(\Cn2ccnc2)c2ccc(Cl)cc2Cl)c(Cl)c1,-19.4% (active)
18,CN[C@]1(c2ccccc2Cl)CCCC[C@H]1NCCCN1CCN(C)CC1,96%
19,Cc1cc(C)c(CBr)c(C)c1,100%
20,CN1C(=O)C(=Cc2cn(CCCCCCn3c4ccccc4c(=O)c4ccccc43)c3ccccc23)C(=O)N(C)C1=O,96.1%

row,Compound,growth
1,COc1ccc2c(c1)c(C1(O)CC(CSC#N)OC1=O)cn2C(=O)c1ccc(Cl)cc1 (stereo not given),110%
2,Nc1nnnc2nc[nH]c12,38.4%
3,O=[N+]([O-])c1ccc(OP(=O)(CCl)N(CCCl)CCCl)cc1 (stereo not given),86.8%
4,O=C1CNC(c2ccccc2)c2cc(Cl)ccc2N1 (stereo not given),80.4%
5,CCc1ccccc1[C@@H]1C[C@]2(C)CCO[C@@H]2OO1,98.4%
6,CC[C@H](C)[C@H](NC(=O)C12C3C4C1C1C2C3C41NC(C)=O)C(=O)N(C)[C@H](C[C@@H](OC(C)=O)c1nc(C(=O)N[C@@H](Cc2ccccc2)C[C@H](C)C(=O)OC)cs1)C(C)C (stereo not given in full),4.53% (active)
7,Cc1cnc(/C=C/C(=O)O)cc1-c1cc2c(cc1C)C(C)(C)CCC2(C)C,68.3%
8,COc1ccc(/C=C\c2cc(OC)c(OC)c(OC)c2)cc1NC(=O)/C=C/c1ccc(OC)c(OC)c1,15.7%
9,C=COC(=O)CCN1CC1,110%
10,COC(=O)[C@@H](C)C[C@H](Cc1ccc2ccccc2c1)NC(=O)c1csc([C@@H](C[C@H](C(C)C)N(C)C(=O)[C@@H](NC(=O)[C@H]2CCCCN2C)C(C)C)OC(C)=O)n1,1.71% (active)
11,CC(C)(NC(=O)O[C@@H]1CN2CCC1CC2)c1csc(-c2ccc(F)cc2)n1,104%
12,CC(=O)[C@H]1CC[C@H]2[C@@H]3CC[C@H]4C[C@H](N)CC[C@]4(C)[C@H]3CC[C@]12C,13.7%
13,O=C(CC1(O)C(=O)Nc2ccccc21)c1ccc(C(=O)NCC2CCC3(CC2)OOC2(CCCCC2)OO3)cc1 (stereo not given),82.1%
14,CCn1cnc2c(Nc3cccc(Cl)c3)nc(N[C@@H]3CCCC[C@@H]3N)nc21,-4.11% (active)
15,CCOC(=O)[C@@H](C)C[C@H](Cc1ccccc1)NC(=O)c1csc([C@@H](C[C@H](C(C)C)N(C)C(=O)[C@@H](NC(=O)[C@H]2CCCCN2C)C(C)(C)CC)OC(C)=O)n1,-4.94% (active)
16,COP(=O)(OC)C(O)c1ccc(Cl)cc1 (stereo not given),96.1%
17,O=C1C2CC=CCC2C(=O)N1SC(Cl)(Cl)Cl (stereo not given),89.2%
18,O=C(NCCN1CC1)C(=O)NCCN1CC1,68.9%
19,CC1=C(CCCOC(=O)[C@H](N)CC(C)C)C2=C(C)C3(CC3)[C@@](C)(O)C(=O)C2=C1,12.6%
20,O=C(CCCC1CCCCC1)OCC(Cl)(Cl)Cl,103%
